Measured values taken from PMC7862700, “An all-to-all approach to the identification of sequence-specific readers for epigenetic DNA modifications on cytosine”.

Legend:
Test in all cases: DAPPL (digital affinity profiling via proximity ligation, sequencing); 10 mM Tris-HCl pH 7.5, 50 mM NaCl, 1 mM DTT, 4% glycerol, room temperature, 30 min; GST-TFs on glutathione beads, 16-mer random dsDNA library, 0.1% formaldehyde crosslink after washing; high values mean tight binding
FLI1 = biological target: T1, FLI1 (Homo sapiens, UniProt Q01543 1-452); conditions: protein: recombinant; tags: N-terminal GST; dsDNA, one strand shown
T1 sequence: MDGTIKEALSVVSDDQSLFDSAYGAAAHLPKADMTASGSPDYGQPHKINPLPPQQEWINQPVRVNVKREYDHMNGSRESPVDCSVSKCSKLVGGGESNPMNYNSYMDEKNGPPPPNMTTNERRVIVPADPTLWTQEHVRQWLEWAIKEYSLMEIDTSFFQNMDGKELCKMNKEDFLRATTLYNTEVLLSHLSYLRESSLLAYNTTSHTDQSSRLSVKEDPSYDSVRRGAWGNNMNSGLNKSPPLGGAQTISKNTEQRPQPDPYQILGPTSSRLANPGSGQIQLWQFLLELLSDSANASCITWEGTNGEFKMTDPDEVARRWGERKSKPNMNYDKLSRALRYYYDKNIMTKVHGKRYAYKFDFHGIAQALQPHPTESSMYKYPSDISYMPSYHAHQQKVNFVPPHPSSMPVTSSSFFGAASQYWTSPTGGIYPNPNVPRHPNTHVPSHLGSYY
In short: (§1)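 Human transcription factors fused to GST were expressed in yeast, captured on glutathione beads, given DNA barcodes and pooled with a GST-only negative control. Pools were incubated with 200 nmole of a 16-mer random double-stranded DNA library in Tris/NaCl/DTT/glycerol buffer at room temperature for 30 min. They were then washed, crosslinked with 0.1% formaldehyde, proximity-ligated (BsaI/T4 ligase, 1 h, 37 °C), PCR-amplified and sequenced on an Illumina NextSeq500. Binding signal is each 6-mer's read frequency for a factor divided by its frequency for the GST control.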

ELK1 = biological target: T2, ELK1 (Homo sapiens, UniProt P19419 1-428); conditions: protein: recombinant; tags: N-terminal GST; dsDNA, one strand shown
T2 sequence: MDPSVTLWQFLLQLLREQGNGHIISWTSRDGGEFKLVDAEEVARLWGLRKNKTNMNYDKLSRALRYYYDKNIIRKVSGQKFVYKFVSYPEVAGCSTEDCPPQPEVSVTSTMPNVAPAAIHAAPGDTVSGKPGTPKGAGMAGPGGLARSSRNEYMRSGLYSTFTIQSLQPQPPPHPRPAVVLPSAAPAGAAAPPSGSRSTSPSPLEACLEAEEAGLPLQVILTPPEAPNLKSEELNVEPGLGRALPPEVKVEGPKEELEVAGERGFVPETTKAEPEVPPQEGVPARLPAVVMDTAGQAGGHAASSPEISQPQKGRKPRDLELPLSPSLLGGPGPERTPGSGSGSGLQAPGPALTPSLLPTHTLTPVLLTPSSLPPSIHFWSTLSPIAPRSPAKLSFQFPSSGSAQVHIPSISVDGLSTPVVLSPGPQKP
In short: as §1

GABPA = biological target: T3, GABPA (Homo sapiens, UniProt Q06546 1-454); conditions: protein: recombinant; tags: N-terminal GST; dsDNA, one strand shown
T3 sequence: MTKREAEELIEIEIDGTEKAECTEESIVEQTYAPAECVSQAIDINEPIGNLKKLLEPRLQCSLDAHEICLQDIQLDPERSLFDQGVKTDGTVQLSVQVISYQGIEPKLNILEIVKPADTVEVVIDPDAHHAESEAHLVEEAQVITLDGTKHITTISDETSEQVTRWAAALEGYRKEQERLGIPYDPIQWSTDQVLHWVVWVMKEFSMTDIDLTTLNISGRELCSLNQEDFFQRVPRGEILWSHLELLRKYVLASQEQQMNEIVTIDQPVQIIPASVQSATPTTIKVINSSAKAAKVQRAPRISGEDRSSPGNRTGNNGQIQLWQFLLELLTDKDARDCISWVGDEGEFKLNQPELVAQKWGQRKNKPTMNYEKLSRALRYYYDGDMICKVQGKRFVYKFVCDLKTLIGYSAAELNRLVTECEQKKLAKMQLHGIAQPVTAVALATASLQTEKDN
In short: as §1

ERG = biological target: T4, ERG (Homo sapiens, UniProt P11308 1-479); conditions: protein: recombinant; tags: N-terminal GST; dsDNA, one strand shown
T4 sequence: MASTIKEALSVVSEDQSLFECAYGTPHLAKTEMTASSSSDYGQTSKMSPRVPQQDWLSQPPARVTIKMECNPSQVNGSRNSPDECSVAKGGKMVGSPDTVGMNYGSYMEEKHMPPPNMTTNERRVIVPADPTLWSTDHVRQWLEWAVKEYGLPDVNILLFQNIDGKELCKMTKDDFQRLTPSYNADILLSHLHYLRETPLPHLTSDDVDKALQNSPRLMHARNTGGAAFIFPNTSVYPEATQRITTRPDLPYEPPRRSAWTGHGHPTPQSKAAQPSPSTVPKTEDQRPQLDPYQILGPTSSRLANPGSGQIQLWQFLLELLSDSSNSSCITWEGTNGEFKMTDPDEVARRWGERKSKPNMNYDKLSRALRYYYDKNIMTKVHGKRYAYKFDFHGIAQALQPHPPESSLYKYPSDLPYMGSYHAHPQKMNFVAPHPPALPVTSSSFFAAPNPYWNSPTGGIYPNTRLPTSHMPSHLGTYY
In short: as §1

ELF1 = ELF1 (Homo sapiens, UniProt P32519 1-619); conditions: protein: recombinant; tags: N-terminal GST; dsDNA, one strand shown
Chain of ELF1 (P32519 whole entry): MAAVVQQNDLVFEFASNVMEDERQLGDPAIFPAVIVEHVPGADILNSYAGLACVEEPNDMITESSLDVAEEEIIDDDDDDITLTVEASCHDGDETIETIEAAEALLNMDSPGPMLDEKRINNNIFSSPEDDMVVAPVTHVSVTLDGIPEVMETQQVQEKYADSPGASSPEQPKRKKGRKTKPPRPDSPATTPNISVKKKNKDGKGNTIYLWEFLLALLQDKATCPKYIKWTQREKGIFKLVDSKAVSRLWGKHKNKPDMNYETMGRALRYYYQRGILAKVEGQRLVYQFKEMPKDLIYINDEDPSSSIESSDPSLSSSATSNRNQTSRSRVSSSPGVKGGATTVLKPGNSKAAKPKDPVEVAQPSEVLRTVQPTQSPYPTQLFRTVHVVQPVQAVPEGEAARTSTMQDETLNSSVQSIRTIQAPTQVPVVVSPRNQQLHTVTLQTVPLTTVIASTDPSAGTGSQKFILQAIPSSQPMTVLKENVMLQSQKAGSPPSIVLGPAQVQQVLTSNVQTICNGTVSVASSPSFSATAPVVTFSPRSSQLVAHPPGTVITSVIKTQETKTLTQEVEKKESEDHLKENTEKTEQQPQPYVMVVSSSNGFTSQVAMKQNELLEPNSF
In short: as §1

EHF = biological target: T5, EHF (Homo sapiens, UniProt Q9NZC4 1-300); conditions: protein: recombinant; tags: N-terminal GST; dsDNA, one strand shown
T5 sequence: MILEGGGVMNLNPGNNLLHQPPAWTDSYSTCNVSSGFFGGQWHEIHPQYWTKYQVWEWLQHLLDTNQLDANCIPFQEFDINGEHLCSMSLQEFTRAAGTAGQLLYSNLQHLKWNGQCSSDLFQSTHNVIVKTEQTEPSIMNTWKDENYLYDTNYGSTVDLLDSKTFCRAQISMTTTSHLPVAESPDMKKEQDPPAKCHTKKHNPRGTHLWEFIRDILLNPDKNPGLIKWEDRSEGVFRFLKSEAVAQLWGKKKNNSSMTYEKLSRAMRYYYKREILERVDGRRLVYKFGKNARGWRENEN
In short: as §1

SPI1 = SPI1 (Homo sapiens, UniProt P17947 1-270); conditions: protein: recombinant; tags: N-terminal GST; dsDNA, one strand shown
In short: as §1

SPIB = SPIB (Homo sapiens, UniProt Q01892 1-262); conditions: protein: recombinant; tags: N-terminal GST; dsDNA, one strand shown
Chain of SPIB (Q01892 whole entry): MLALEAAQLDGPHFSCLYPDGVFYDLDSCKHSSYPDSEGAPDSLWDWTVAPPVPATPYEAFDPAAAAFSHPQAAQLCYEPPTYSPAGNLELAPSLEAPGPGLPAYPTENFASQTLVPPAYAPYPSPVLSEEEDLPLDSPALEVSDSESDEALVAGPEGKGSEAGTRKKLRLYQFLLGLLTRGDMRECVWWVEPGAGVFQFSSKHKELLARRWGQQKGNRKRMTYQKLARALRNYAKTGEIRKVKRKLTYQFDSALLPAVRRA
In short: as §1

ELK3 = biological target: T6, ELK3 (Homo sapiens, UniProt P41970 1-407); conditions: protein: recombinant; tags: N-terminal GST; dsDNA, one strand shown
T6 sequence: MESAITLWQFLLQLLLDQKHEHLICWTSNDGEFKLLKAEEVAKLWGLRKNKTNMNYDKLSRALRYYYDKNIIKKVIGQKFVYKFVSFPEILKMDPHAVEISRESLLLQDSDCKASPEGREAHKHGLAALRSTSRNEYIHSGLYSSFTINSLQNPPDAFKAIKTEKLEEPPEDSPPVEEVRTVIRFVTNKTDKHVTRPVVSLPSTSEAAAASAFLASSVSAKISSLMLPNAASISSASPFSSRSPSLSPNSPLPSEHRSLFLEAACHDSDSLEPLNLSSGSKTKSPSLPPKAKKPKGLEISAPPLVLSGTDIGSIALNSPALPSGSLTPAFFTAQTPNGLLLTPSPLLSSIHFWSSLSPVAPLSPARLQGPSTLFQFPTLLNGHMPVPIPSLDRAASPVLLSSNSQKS
In short: as §1

FEV = biological target: T7, FEV (Homo sapiens, UniProt Q99581 1-238); conditions: protein: recombinant; tags: N-terminal GST; dsDNA, one strand shown
T7 sequence: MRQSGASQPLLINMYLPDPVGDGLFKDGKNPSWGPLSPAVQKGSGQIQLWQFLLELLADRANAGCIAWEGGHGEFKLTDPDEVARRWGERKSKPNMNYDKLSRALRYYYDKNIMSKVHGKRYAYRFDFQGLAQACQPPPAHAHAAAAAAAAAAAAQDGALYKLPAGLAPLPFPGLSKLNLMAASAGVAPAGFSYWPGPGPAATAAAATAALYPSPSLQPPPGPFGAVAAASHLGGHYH
In short: as §1

ETV5 = ETV5 (Homo sapiens, UniProt P41161 1-510); conditions: protein: recombinant; tags: N-terminal GST; dsDNA, one strand shown
Chain of ETV5 (P41161 whole entry): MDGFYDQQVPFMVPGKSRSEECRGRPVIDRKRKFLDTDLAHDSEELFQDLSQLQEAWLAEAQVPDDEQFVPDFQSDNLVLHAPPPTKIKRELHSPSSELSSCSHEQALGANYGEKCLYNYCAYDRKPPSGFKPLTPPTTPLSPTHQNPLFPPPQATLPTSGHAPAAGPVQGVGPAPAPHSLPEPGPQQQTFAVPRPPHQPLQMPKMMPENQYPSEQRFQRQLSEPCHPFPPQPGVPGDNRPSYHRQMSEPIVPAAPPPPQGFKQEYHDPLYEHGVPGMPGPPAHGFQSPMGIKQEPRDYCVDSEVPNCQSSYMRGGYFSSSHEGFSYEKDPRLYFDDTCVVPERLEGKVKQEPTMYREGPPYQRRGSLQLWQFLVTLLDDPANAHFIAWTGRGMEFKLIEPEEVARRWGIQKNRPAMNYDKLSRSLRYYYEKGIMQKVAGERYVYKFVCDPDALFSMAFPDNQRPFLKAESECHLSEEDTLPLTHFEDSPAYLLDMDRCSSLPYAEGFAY
In short: as §1

HSF1 = HSF1 (Homo sapiens, UniProt Q00613 1-529); conditions: protein: recombinant; tags: N-terminal GST; chain copies: 3; dsDNA, one strand shown
Chain of HSF1 (Q00613 whole entry): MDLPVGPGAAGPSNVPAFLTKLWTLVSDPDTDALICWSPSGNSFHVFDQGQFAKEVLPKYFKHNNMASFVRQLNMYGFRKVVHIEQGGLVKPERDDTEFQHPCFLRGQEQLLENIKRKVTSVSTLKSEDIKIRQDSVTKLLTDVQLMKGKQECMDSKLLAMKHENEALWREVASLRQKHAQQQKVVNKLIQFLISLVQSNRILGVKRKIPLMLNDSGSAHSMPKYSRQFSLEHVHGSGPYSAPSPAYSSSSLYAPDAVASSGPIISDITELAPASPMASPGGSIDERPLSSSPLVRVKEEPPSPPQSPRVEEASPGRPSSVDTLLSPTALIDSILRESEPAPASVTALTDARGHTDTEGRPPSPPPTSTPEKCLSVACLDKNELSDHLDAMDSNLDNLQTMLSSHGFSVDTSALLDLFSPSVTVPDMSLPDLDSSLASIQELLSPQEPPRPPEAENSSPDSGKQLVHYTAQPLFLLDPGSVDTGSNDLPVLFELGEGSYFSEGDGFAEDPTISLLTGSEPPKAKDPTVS
In short: as §1

SPIC = biological target: T8, SPIC (Homo sapiens, UniProt Q8N5J4 1-248); conditions: protein: recombinant; tags: N-terminal GST; dsDNA, one strand shown
T8 sequence: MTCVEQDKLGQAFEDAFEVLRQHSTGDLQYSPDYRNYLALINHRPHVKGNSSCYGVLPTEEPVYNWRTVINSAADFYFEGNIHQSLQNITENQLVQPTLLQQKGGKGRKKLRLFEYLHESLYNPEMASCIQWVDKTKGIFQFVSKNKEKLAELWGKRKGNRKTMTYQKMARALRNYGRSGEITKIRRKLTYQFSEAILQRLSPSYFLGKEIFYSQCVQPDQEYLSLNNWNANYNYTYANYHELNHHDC
In short: as §1

ELF4 = ELF4 (Homo sapiens, UniProt Q99607 1-663); conditions: protein: recombinant; tags: N-terminal GST; dsDNA, one strand shown
Chain of ELF4 (Q99607 whole entry): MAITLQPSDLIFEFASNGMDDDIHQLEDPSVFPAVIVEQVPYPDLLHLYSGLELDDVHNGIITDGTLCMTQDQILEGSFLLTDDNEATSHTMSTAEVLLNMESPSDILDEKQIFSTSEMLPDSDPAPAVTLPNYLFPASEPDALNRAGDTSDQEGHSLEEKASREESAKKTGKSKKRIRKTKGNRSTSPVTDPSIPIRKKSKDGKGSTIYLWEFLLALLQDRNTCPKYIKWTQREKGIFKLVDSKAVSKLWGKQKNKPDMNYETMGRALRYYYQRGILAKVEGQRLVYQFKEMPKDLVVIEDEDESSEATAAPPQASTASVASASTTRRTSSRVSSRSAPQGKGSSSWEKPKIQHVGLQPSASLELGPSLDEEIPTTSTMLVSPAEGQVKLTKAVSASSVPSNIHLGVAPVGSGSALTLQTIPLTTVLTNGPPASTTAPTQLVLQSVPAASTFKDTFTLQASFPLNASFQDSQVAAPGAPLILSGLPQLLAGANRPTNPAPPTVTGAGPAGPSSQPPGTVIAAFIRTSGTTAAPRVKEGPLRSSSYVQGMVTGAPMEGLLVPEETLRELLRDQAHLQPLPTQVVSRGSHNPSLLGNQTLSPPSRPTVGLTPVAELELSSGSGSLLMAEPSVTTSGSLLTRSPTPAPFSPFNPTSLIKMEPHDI
In short: as §1

ELK4 = biological target: T9, ELK4 (Homo sapiens, UniProt P28324-2 1-405); conditions: protein: recombinant; tags: N-terminal GST; dsDNA, one strand shown
T9 sequence: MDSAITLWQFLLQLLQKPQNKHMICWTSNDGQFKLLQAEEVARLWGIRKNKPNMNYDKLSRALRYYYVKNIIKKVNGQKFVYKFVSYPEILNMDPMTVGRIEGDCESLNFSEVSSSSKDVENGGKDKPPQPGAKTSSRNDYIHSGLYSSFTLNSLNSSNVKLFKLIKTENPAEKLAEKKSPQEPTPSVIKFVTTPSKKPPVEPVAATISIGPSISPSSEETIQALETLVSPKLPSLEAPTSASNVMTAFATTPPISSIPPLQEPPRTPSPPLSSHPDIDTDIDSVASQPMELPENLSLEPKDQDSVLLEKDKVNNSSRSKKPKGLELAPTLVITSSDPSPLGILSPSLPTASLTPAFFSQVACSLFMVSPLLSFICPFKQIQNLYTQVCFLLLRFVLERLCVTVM
In short: as §1

ETV2 = biological target: T10, ETV2 (Homo sapiens, UniProt O00321 1-342); conditions: protein: recombinant; tags: N-terminal GST; dsDNA, one strand shown
T10 sequence: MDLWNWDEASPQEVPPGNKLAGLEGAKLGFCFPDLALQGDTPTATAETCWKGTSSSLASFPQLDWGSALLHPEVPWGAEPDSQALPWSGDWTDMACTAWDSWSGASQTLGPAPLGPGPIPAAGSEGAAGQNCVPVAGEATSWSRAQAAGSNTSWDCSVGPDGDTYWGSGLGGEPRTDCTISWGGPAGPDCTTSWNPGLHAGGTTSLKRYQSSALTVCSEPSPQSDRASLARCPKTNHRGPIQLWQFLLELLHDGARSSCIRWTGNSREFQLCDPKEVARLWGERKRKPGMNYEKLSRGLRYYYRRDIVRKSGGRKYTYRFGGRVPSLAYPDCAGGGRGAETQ
In short: as §1

ELF3 = biological target: T11, ELF3 (Homo sapiens, UniProt P78545 1-371); conditions: protein: recombinant; tags: N-terminal GST; dsDNA, one strand shown
T11 sequence: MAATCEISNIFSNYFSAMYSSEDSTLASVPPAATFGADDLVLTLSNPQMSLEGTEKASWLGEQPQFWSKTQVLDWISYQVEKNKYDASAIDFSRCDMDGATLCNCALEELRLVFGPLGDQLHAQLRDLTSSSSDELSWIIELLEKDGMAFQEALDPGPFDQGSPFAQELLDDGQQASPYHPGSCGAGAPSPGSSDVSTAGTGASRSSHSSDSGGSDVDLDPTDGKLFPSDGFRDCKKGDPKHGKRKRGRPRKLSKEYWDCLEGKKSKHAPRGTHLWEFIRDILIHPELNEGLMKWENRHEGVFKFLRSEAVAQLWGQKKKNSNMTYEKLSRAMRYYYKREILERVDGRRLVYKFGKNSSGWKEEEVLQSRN
In short: as §1

CRX = CRX (Homo sapiens, UniProt O43186 1-299); conditions: protein: recombinant; tags: N-terminal GST; dsDNA, one strand shown
Chain of CRX (O43186 whole entry): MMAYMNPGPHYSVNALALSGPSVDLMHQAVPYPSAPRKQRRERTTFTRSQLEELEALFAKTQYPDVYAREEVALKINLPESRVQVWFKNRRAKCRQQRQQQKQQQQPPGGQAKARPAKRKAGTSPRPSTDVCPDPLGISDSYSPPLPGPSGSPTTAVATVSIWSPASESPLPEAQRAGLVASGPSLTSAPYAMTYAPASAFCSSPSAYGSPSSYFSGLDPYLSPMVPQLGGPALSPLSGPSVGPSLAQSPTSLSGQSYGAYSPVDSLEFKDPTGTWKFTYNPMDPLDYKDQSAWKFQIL
In short: as §1

ETV1 = ETV1 (Homo sapiens, UniProt P50549 1-477); conditions: protein: recombinant; tags: N-terminal GST; dsDNA, one strand shown
Chain of ETV1 (P50549 whole entry): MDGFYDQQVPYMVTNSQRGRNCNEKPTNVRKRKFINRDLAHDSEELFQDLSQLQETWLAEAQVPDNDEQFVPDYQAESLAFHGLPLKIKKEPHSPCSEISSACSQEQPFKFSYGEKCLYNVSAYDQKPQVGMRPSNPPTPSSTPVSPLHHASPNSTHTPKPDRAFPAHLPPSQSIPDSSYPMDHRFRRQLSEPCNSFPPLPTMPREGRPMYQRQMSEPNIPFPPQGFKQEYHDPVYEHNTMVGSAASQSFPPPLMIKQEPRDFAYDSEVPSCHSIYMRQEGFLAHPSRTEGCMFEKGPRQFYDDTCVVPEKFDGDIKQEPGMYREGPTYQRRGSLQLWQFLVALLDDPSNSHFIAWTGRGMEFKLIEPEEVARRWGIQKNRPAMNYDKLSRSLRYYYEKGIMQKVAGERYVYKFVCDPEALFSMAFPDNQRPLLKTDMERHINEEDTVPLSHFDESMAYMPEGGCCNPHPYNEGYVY
In short: as §1

For TTATGG, the binding signal (FLI1) was 1.42 fold enrichment (6-mer frequency, TF over GST control), the binding signal (ELK1) was 1.39 fold enrichment (6-mer frequency, TF over GST control) and the binding signal (GABPA) was 1.39 fold enrichment (6-mer frequency, TF over GST control). For the same sequence, the binding signal (ERG) was 1.3 fold enrichment (6-mer frequency, TF over GST control), the binding signal (ELF1) was 1.3 fold enrichment (6-mer frequency, TF over GST control) and the binding signal (EHF) was 1.46 fold enrichment (6-mer frequency, TF over GST control). The binding signal (SPI1) was 1.34 fold enrichment (6-mer frequency, TF over GST control), the binding signal (SPIB) was 1.44 fold enrichment (6-mer frequency, TF over GST control) and the binding signal (ELK3) was 1.39 fold enrichment (6-mer frequency, TF over GST control). The binding signal (FEV) was 1.33 fold enrichment (6-mer frequency, TF over GST control), the binding signal (ETV5) was 1.39 fold enrichment (6-mer frequency, TF over GST control) and the binding signal (HSF1) was 1.74 fold enrichment (6-mer frequency, TF over GST control). For the same sequence, the binding signal (SPIC) was 1.53 fold enrichment (6-mer frequency, TF over GST control), the binding signal (ELF4) was 1.31 fold enrichment (6-mer frequency, TF over GST control) and the binding signal (ELK4) was 1.24 fold enrichment (6-mer frequency, TF over GST control). For the same sequence, the binding signal (ETV2) was 1.45 fold enrichment (6-mer frequency, TF over GST control), the binding signal (ELF3) was 1.53 fold enrichment (6-mer frequency, TF over GST control) and the binding signal (CRX) was 2.62 fold enrichment (6-mer frequency, TF over GST control). The binding signal (ETV1) was 1.41 fold enrichment (6-mer frequency, TF over GST control).
